The record followed here is PubChem BioAssay (NCI).

About 83,000 compounds went through this panel and 20% of them were active in at least one assay; those are over-represented in the sample as a whole.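 Plates (96-well) were seeded with cells, treated with compound at one concentration, and incubated for 48 hours before percent growth was determined.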 Values without a mark were called inactive. The source made the active and inactive calls. How the source made its calls: active means growth percent below 10; inactive means the rest.

In this test the test system is PC-3 prostate. Put plainly: NCI-60 one-dose screen, 48 h (100 = growth as untreated, 0 = no growth, -100 = all killed). To be noted: 10 µM unless noted.
For the compound `CCCCCC(=O)OCCC1CCCCC1`, the growth is 98.7%.
Take `CC(C)OCC(CCl)OC(=O)Nc1ccccc1` (stereo unspecified): the growth is 98.8%.
Turning to `Oc1cccc(CNC2CCCCC2)c1`, the growth was 99.8%.
For the compound `C=CCC(OC(C)=O)c1ccc(OC)c(OC)c1` (stereo unspecified), the growth is 92.5%.
For the compound `COC1OC(CO)C(OC)C(O)C1O` (stereo unspecified), the growth is 103%.
`O=S(Cc1ccccc1)/C(=C/NC(=S)Nc1ccccc1)c1ccccc1` (stereo unspecified): the growth is 95.4%.
The same measure for `Oc1ccc(N=Cc2ccc(OCc3ccccc3)cc2)cc1`: 92.5%; for `CCCCCCCCCCCCCCCCCC(=O)NCCNC(=O)CCCCCCCCCCCCCCCCC`: 65%.
As for `O=C1C=C(c2ccccc2)C(O)(c2ccccc2)C1` (stereo unspecified), the growth is 92.8%.
On to `Nc1ncc([N+](=O)[O-])cn1`, for which the growth was 88.7%.
For `CCN(C(C)=O)c1ccc([N+](=O)[O-])cc1`, the growth is 97.5%.
`C1C[S+]2CC[S+]1CC2`: the growth is 101%.
For the compound `NC(=O)OCCO`, the growth is 98.5%.
On to `COC1CC(OC(=O)c2ccc([N+](=O)[O-])cc2)C(COC(=O)c2ccc([N+](=O)[O-])cc2)O1` (stereo unspecified), for which the growth was 89.8%.
For the compound `CC(=O)c1cc(O)ccc1O`, the growth was 98.3%.
`Cc1c(Cl)cccc1NC(=S)NC(=O)c1ccccc1`: the growth is 89.2%.
For the compound `Cc1cc(Cl)cc(Cc2cc(Cl)cc(C)c2O)c1O`, the growth was -7.63% (active).
In the case of `CCCOCc1cn[nH]n1`, the growth was 102%.
With `Cc1ccc(C(C)C)c(OCC(=O)O)c1`, the growth is 98.7%.
`OC(CBr)CCBr` (stereo unspecified): the growth was 87.5%.
Take `CC(CCC#N)(CCC#N)C(=O)c1ccccc1`: the growth was 87.8%.
